The structures appear in SMILES notation. This is part of a sample that, as a whole, favours compounds with a hit. Of some 83,000 tested, about 20% had one in any assay.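 48-hour exposure, single concentration, 96-well plates; percent growth endpoint where 0 means no net growth. Active: below 10.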 Values without a mark were called inactive. Activity calls are given as the source filed them.

Assay in all cases: NCI-60 one-dose screen, 48 h (100 = growth as untreated, 0 = no growth, -100 = all killed)
For one experiment, the system named is SK-MEL-2 melanoma. The conditions noted are these: 10 µM unless noted.
The next experiment has as its system EKVX NSCLC. The conditions noted are these: 10 µM unless noted.
The next experiment relates to SN12C renal. The conditions noted are these: 10 µM unless noted.
In another experiment the test system is UO-31 renal. The conditions noted are these: 10 µM unless noted.
The next experiment relates to TK-10 renal. The conditions noted are these: 10 µM unless noted.
The test system of another experiment is A498 renal. The settings on record: 10 µM unless noted.
In the next experiment the test system is CCRF-CEM leukemia. The conditions noted are these: 10 µM unless noted.
Another experiment has as its system MOLT-4 leukemia. The settings on record: 10 µM unless noted.
The subject of another experiment is SR leukemia. The conditions noted are these: 10 µM unless noted.
The test system of another experiment is RPMI-8226 leukemia. The conditions noted are these: 10 µM unless noted.
The next experiment has as its system OVCAR-8 ovarian. The settings on record: 10 µM unless noted.
For another experiment, the system named is OVCAR-5 ovarian. The conditions noted are these: 10 µM unless noted.
For another experiment, the system named is OVCAR-4 ovarian. The conditions noted are these: 10 µM unless noted.
In the next experiment the test system is IGROV1 ovarian. The conditions noted are these: 10 µM unless noted.
For the next experiment, the system named is OVCAR-3 ovarian. The settings on record: 10 µM unless noted.
A further experiment deals with HS 578T breast. The settings on record: 10 µM unless noted.
A further experiment deals with NCI/ADR-RES ovarian. The conditions noted are these: 10 µM unless noted.
The test system of another experiment is SK-OV-3 ovarian. The settings on record: 10 µM unless noted.
A further experiment deals with ACHN renal. The conditions noted are these: 10 µM unless noted.
A further experiment concerns CAKI-1 renal. The conditions noted are these: 10 µM.

In the case of `C=CC(C)(O)CCC1C(=C)CCC2C(C)(C)CCCC12C` (centres undefined), the growth was 92.2% with SK-MEL-2 melanoma; 96.7% in the experiment with EKVX NSCLC; 108% in the experiment on SN12C renal; 90.3% in the experiment with UO-31 renal; 83.3% with TK-10 renal; 106% in the experiment on A498 renal. For the same molecule, the growth in the experiment with CCRF-CEM leukemia was 124%; with MOLT-4 leukemia it was 89.9%; in the experiment with SR leukemia, 90.2%; in the experiment with RPMI-8226 leukemia it was 102%; with OVCAR-8 ovarian it was 114%; in the experiment on OVCAR-5 ovarian, 106%. The growth in the experiment with OVCAR-4 ovarian is 114%; in the experiment with IGROV1 ovarian, 108%; in the experiment on OVCAR-3 ovarian, 105%; with HS 578T breast, 113%; with NCI/ADR-RES ovarian, 101%.

For the molecule `CCCCOc1c(N)cc(Cl)cc1C(=O)OCCN(CC)CC`, the growth with SK-MEL-2 melanoma was 90.9%; with EKVX NSCLC, 104%; with SN12C renal, 97%; in the experiment with UO-31 renal it was 82.3%; with TK-10 renal, 94.3%; in the experiment with A498 renal, 80.1%. For the same molecule, the growth was 72.6% in the experiment on CCRF-CEM leukemia; 58.4% in the experiment on MOLT-4 leukemia; 79.5% in the experiment on SR leukemia; 100% in the experiment on RPMI-8226 leukemia; 90.8% in the experiment with OVCAR-8 ovarian; 113% in the experiment with OVCAR-5 ovarian. In addition, the growth in the experiment on OVCAR-4 ovarian is 118%; in the experiment with SK-OV-3 ovarian, 94.5%; in the experiment with IGROV1 ovarian it was 107%; in the experiment with OVCAR-3 ovarian, 108%; in the experiment with HS 578T breast it was 99.7%; in the experiment on NCI/ADR-RES ovarian, 107%.

Regarding `CN(C)c1ccc(/C=c2\s/c(=C\C(=O)C(C)(C)C)[nH]c2=O)cc1`, the growth in the experiment on SK-MEL-2 melanoma is 102%; with EKVX NSCLC it was 93.9%; in the experiment with SN12C renal, 99%; in the experiment on UO-31 renal it was 92.5%; with ACHN renal, 100%; with CAKI-1 renal, 97.8%. The growth in the experiment on A498 renal was 105%; in the experiment on CCRF-CEM leukemia, 101%; in the experiment on MOLT-4 leukemia, 133%; in the experiment on SR leukemia it was 92.1%; in the experiment with RPMI-8226 leukemia, 104%; with OVCAR-8 ovarian it was 102%. Also, the growth in the experiment with OVCAR-5 ovarian is 99.7%; with OVCAR-4 ovarian it was 85.3%; in the experiment on SK-OV-3 ovarian, 100%; with IGROV1 ovarian it was 88.5%; in the experiment with OVCAR-3 ovarian, 102%; in the experiment with HS 578T breast it was 103%.

In the case of `CCN1CCN(Cc2ccc(NC(=O)Nc3cccc(-n4ccc5c(NC(=O)c6ccccc6)nccc54)c3)cc2C(F)(F)F)CC1`, the growth was 90.6% in the experiment with SK-MEL-2 melanoma; 89.8% with EKVX NSCLC; 95.7% in the experiment with SN12C renal; 72.3% with UO-31 renal; 96% in the experiment on ACHN renal; 81% in the experiment on CAKI-1 renal. Also, the growth in the experiment on A498 renal is 90%; in the experiment with CCRF-CEM leukemia it was 78.7%; in the experiment on MOLT-4 leukemia, 112%; in the experiment on SR leukemia, 64.3%; in the experiment on RPMI-8226 leukemia, 99.1%; with OVCAR-8 ovarian, 91%. Moreover, the growth in the experiment with OVCAR-5 ovarian is 101%; in the experiment with OVCAR-4 ovarian it was 95.8%; in the experiment on SK-OV-3 ovarian, 78.3%; with IGROV1 ovarian, 74.8%; in the experiment with OVCAR-3 ovarian it was 57.3%.

Consider `CNCCCOc1c(Br)cc(CCNC(=O)/C(Cc2ccc(OC)c(Br)c2)=N/O)cc1Br`, for which the growth was 40% in the experiment on SK-MEL-2 melanoma; 65.5% in the experiment on EKVX NSCLC; 57.6% in the experiment with SN12C renal; 41.7% with UO-31 renal; 74.1% in the experiment with TK-10 renal; 39.4% in the experiment with A498 renal. Also, the growth in the experiment on CCRF-CEM leukemia is 31.6%; in the experiment on MOLT-4 leukemia, 10.3%; in the experiment on SR leukemia, -30.7% (active); in the experiment with RPMI-8226 leukemia it was 8.44% (active); in the experiment on OVCAR-8 ovarian, 73.2%; with OVCAR-5 ovarian it was 86.7%. The growth was 27.9% with OVCAR-4 ovarian; 63.4% in the experiment with SK-OV-3 ovarian; 49.5% with IGROV1 ovarian; 65.5% with OVCAR-3 ovarian; 37.6% with HS 578T breast; 81.3% with NCI/ADR-RES ovarian.

As for `Cc1c(Cl)ccc2c(C(=O)Cl)cc(-c3ccccc3)nc12`, the growth in the experiment with SK-MEL-2 melanoma was 106%; in the experiment with EKVX NSCLC it was 95.6%; in the experiment on SN12C renal, 99.9%; with UO-31 renal, 90.1%; with TK-10 renal, 105%; with A498 renal, 84.4%. Also, the growth in the experiment with CCRF-CEM leukemia is 88.1%; in the experiment with MOLT-4 leukemia, 96.2%; in the experiment with SR leukemia, 91.8%; in the experiment with RPMI-8226 leukemia, 92.2%; in the experiment with OVCAR-8 ovarian it was 99.7%; with OVCAR-5 ovarian it was 97.1%. The growth in the experiment on OVCAR-4 ovarian is 88.5%; in the experiment with IGROV1 ovarian, 107%; in the experiment on OVCAR-3 ovarian, 104%; in the experiment on HS 578T breast, 98.9%; in the experiment on NCI/ADR-RES ovarian, 101%.

For `COc1ccc(Cl)cc1NC(=O)c1cc2c([nH]1)-c1nc(NC(=O)C(C)C)sc1CC2`, the growth in the experiment with SK-MEL-2 melanoma is 84.6%; in the experiment with EKVX NSCLC, 82.1%; in the experiment with SN12C renal it was 99.2%; in the experiment on UO-31 renal, 51.9%; with TK-10 renal, 85.8%; in the experiment on A498 renal, 112%. Besides, the growth with CCRF-CEM leukemia is 93.4%; in the experiment on MOLT-4 leukemia it was 86%; with SR leukemia, 77.9%; with OVCAR-8 ovarian, 107%; in the experiment with OVCAR-5 ovarian, 128%; in the experiment with OVCAR-4 ovarian it was 109%. Moreover, the growth is 78.1% in the experiment on SK-OV-3 ovarian; 77.1% in the experiment with IGROV1 ovarian; 103% with OVCAR-3 ovarian; 93.4% in the experiment on HS 578T breast; 93.9% in the experiment on NCI/ADR-RES ovarian.

In the case of `Nc1c(C(=O)O)[nH]c(=O)[nH]c1=O`, the growth in the experiment on SK-MEL-2 melanoma was 99.5%; in the experiment with EKVX NSCLC it was 105%; with SN12C renal it was 98.3%; in the experiment on UO-31 renal, 94.2%; in the experiment with TK-10 renal, 103%; in the experiment on A498 renal, 106%. For the same molecule, the growth in the experiment with CCRF-CEM leukemia was 90.3%; in the experiment on MOLT-4 leukemia, 96.2%; with SR leukemia, 90.2%; in the experiment with RPMI-8226 leukemia it was 99.9%; in the experiment with OVCAR-8 ovarian it was 108%; in the experiment with OVCAR-5 ovarian, 105%. For the same molecule, the growth in the experiment with OVCAR-4 ovarian was 111%; with IGROV1 ovarian, 112%; in the experiment with OVCAR-3 ovarian it was 105%; with HS 578T breast, 102%; in the experiment on NCI/ADR-RES ovarian it was 108%.

For the origin of these results see PubChem BioAssay (NCI).
